About 2,100 (0.95%) of roughly 220,000 compounds were called active. The list comes from a sample in which actives are over-represented; it also holds similar structures and randomly drawn compounds. Values without a mark were called inactive.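 The calls were made as follows: active = compounds that cut the binding signal by more than half at the single screening dose; inactive = the rest.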

The target of the assay is Induced myeloid leukemia cell differentiation protein Mcl-1 (Homo sapiens) (UniProt Q07820). The assay can be described thus: Mcl-1/Bid binding inhibitors, primary screen, biochemical, TR-FRET, 1536-well (AID 1021).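 Also: His-tagged Mcl-1 with europium anti-His antibody binding Bid BH3 peptide; 0% = Mcl-1 plus peptide wells and 100% = peptide-only wells.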 The note with it: TR-FRET Mcl-1/Bid-Dy647 peptide binding, at 21.7 µM, stronger effect = higher value. (In general: In TR-FRET formats the signal depends on donor and acceptor labels being close together.)
Induced myeloid leukemia cell differentiation protein Mcl-1 (Homo sapiens), sequence (Q07820 whole entry, looked up): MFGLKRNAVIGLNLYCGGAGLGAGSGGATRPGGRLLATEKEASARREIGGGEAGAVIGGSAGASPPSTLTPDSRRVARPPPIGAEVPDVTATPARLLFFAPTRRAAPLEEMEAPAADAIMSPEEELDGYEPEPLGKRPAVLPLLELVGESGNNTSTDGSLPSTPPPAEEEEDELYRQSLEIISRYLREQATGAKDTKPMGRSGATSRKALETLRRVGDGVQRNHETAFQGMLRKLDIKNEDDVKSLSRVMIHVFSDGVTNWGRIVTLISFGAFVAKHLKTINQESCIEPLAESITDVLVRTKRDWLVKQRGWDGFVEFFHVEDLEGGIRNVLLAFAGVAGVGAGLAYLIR
For the molecule `CCOc1ccc(CN(CCCl)CCCl)cc1C(=O)OC`, the inhibition is 63.2% (active). With `O=c1c2ccccc2nc(/C=C/c2ccco2)n1-c1ccccc1O`, the inhibition was -66%. The figure for `O=C(O)COc1ccccc1/C=C1\C(=O)NC(=O)N(CCC2=CCCCC2)C1=O` is 2.6%; for `COc1ccccc1CN1CCN(C(=O)Cc2ccccc2)CC1` it is 68% (active); for `CC1CCCCN1Cc1cccnc1` (stereo not given) it is 49.3%. In the case of `O=C(c1cc2nc(-c3ccccc3)cc(-c3ccccc3)n2n1)N1CCC2(CC1)OCCO2`, the inhibition was 12.9%. The same measure for `CN1CCN(Cc2ccccc2C(F)(F)F)CC1`: -13%. As to `COc1ccc(-n2c(O)c(C(C)=Nc3ccc4c(c3)CCC4)c(=O)[nH]c2=O)cc1`, the inhibition was -2.41%. Take `O=C1NC(=O)N(c2ccc(F)cc2)C(=O)/C1=C/c1ccc2c(c1)CCCN2Cc1ccccc1`: the inhibition is 74.2% (active). Turning to `COc1ccc(C(=O)C2CCCN(Cc3ccc(C)s3)C2)cc1OC` (stereo not given), the inhibition is -15%.

As for `CC(=O)Cc1ccc(OC(C)C)cc1`, the inhibition was 29.9%.

Consider `O=C1NC(=O)N(c2ccccc2)C(=O)/C1=C/c1ccc([N+](=O)[O-])s1`, for which the inhibition was -21.7%. Take `CNC(=O)O/N=C(\N)Cc1csc2ccc(Cl)cc12`: the inhibition was -11.9%. The same measure for `CCc1nnc(NS(=O)(=O)c2ccc(N=Cc3c(O)n(-c4ccccc4)c(=O)[nH]c3=O)cc2)s1`: -3.62%; for `CN1CCN(Cc2ccc(OC(F)(F)F)cc2)CC1`: 56.4% (active); for `CC1=C2C(=O)C3C(CC=C4CC(OC5OC(O)C(O)C(O)C5CO)CCC43C)C2CCC12OC1CC(C)CNC1C2C` (stereo not given): -4.26%. The figure for `O=C(Cc1ccccc1[N+](=O)[O-])N1CCN(Cc2ccc3c(c2)OCO3)CC1` is -23.7%; for `O=C(Cc1ccccc1)N1CCN(C2CCCCCC2)CC1` it is 17%.

Turning to `CCOP(=O)(OCC)C(NC(=O)NC)C(N)=O` (stereo not given), the inhibition is -3.96%. The same measure for `Cc1cccc(N2C(=O)NC(=O)/C(=C\c3cnn(-c4ccccc4)c3)C2=O)c1`: -15.1%.

As usually defined, the inhibition is the change of the read-out against control, counted positive when it falls.

The record behind these values is PubChem BioAssay AID1021 (Emory University Molecular Libraries Screening Center, 2008).
